# Unmarked numbers belong to inactive results. Active and inactive are the calls of the source. How the calls were made is not given here.
# Target: L-lactate dehydrogenase (Plasmodium falciparum (isolate CDC / Honduras)) (UniProt Q27743)
# Experiment: PfLDH activity inhibition – cell lysate, 3D7 strain, counter-screen for P. falciparum growth inhibition project (AID 2304);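 further: 0% = vehicle and 100% = reference inhibitor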
# Settings: P. falciparum 3D7 crude extract, LDH APAD/NBT absorbance; at 2 µM; stronger effect = higher value
# Chain of L-lactate dehydrogenase (Plasmodium falciparum (isolate CDC / Honduras)) (Q27743 whole entry, looked up): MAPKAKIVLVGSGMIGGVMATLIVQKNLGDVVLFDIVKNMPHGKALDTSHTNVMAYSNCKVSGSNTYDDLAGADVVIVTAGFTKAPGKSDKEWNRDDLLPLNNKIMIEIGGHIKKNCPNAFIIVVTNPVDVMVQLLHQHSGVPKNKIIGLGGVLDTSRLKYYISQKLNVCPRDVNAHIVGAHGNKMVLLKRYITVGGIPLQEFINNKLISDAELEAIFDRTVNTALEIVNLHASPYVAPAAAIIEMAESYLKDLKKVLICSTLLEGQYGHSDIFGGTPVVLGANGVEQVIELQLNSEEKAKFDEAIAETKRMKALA
row,Compound,inhibition [%]
1,CN(C)CCOc1cc(O)c2c(c1)OC(C)(C)C=C2c1cccs1,-2
2,COc1ccc(Nc2nccc(N3CCC(NC(=O)Nc4ccc5c(c4)OCO5)C3)n2)cc1 (stereo not given),-2
3,O=C(NCCCCN1CCN(c2cccc(Cl)c2Cl)CC1)c1ccc2c(c1)CCN(C1CCC1)CC2,3
4,CNC(=O)c1cnc(Nc2ccc(N3CCN(C)CC3)cc2)nc1Nc1cccc(OC)c1,5
5,CC(C)n1ncc2c(C(=O)N3CCCC4CCCCC43)cc(C3CC3)nc21 (stereo not given),2
6,O=C(Nc1cc(C(F)(F)F)cc(C(F)(F)F)c1)c1cc(C(F)(F)F)cc(C(F)(F)F)c1,2
7,CC(C)c1sc(N2CCN(C)CC2)nc1C(=O)Nc1ccc(F)cc1C(F)(F)F,4
8,O=C(NCCc1ccccc1)[C@H](Cc1ccccc1)Nc1ccnc(NCC2CCCCC2)n1,2
9,C=CCc1cc(OC)ccc1OCCCOc1c(C)nc(N)nc1N,-2
10,COc1cc(Nc2nccc(N3CCC(NC(=O)c4cccc(C#N)c4)C3)n2)cc(OC)c1OC (stereo not given),-8
11,Cc1ccc(NC(=O)c2ccc3ncccc3c2)cc1OC1CCN(Cc2ccsc2)CC1,-2
12,COc1cccc(N(CCCN2C(=O)c3cccc4cccc(c34)C2=O)C(=O)c2ccccc2C)c1,-7
13,Cc1cccc2[nH]c(-c3ccc(-c4cccc(CN5CCC(CO)CC5)c4)s3)nc12,-8
14,Nc1nc(N)c2c(Oc3cccnc3)cccc2n1,6
15,COc1cc2nc(Nc3ccc(C)cc3)nc(Nc3ccc(C)cc3)c2cc1OC,-1
16,Cc1cc(N[C@@H](Cc2ccccc2)C(=O)NCCc2ccccc2)nc(NCC2CCCCC2)n1,-2
17,CCN(CC)CCN(Cc1ccc(-c2ccc(C(F)(F)F)cc2)cc1)C(=O)Cn1c(CCc2c(F)ccc(F)c2F)nc(=O)c2ccccc21,-6
18,Cc1noc(C)c1-c1ccc2c(Nc3ccccc3C(C)(C)C)c(C(=O)NCc3ccc4c(c3)OCO4)cnc2c1,-3
19,CN1CCN(c2ccc(-c3cc(-c4cc(F)c(F)c(F)c4)cnc3N)cc2)CC1,-4
20,Cc1cc(NC(=O)c2cccs2)ccc1OC1CCN(Cc2ccc(F)cc2)C1 (stereo not given),0

row,Compound,inhibition [%]
1,CCNc1cc(C(=O)N[C@@H](Cc2ccccc2)[C@H](O)CNC2(CC)CCCCC2)cc(N2CCCCS2(=O)=O)c1,-3
2,Cc1csc(-c2nc(NCc3cccnc3)ncc2-c2ccsc2)n1,-1
3,COc1ccc(C=NNc2cc(C)nc3ccc(OC)cc23)c(OC)c1,-5
4,O=C(c1ccc(F)c(F)c1)N1CCOC(CCN2CCC(c3ccccc3)CC2)(c2ccc(Cl)c(Cl)c2)C1 (stereo not given),2
5,COc1ccc2nccc([C@@H](O)CN3CCC(NC(=O)/C=C/c4ccc5[nH]c(=O)ccc5c4)CC3)c2c1,5
6,COc1ccccc1CCNc1nc(C)cc(N[C@@H](Cc2ccccc2)C(=O)NCCCOC(C)C)n1,-1
7,COc1ccccc1-c1cccc(Nc2c(Nc3ccc(Cl)cc3)c(=O)c2=O)c1,0
8,Cc1cc(-c2ccc(NC(=O)c3coc4ccc(N5C[C@@H](C)N(C)[C@@H](C)C5)cc34)cc2C)cc(C)n1,-4
9,CCCCCC(C)C(C)c1cc(OC(N)=O)c2c(c1)OC(C)(C)C=C2c1ccncc1 (stereo not given),0
10,Cc1cc(N[C@@H](Cc2ccccc2)C(=O)NCCOc2ccccc2)nc(NCCc2ccc(F)cc2)n1,1
11,COc1cccc(Nc2nc(NCCO)c3ccccc3n2)c1,-6
12,COc1ccc(C(C(=O)NC2CCN(C[C@H](O)c3ccnc4ccc(OC)cc34)CC2)N2CCN(c3ccc([N+](=O)[O-])cc3)CC2)cc1 (stereo not given in full),-3
13,CC(C)COc1ccc(Cl)cc1Cc1ccc(-c2nc3ccc(F)cc3[nH]2)o1,6
14,COc1ccccc1NC(=O)OC(COc1ccc(N)cc1)CN1CC=C(c2ccccc2)CC1 (stereo not given),3
15,COCCn1c(C)cc(C(=O)CN2C(=O)NC(C)(c3ccc(C(C)(C)C)cc3)C2=O)c1C (stereo not given),1
16,COc1ccc2ncc(Cl)c(CCN3CCC(NCc4ccc5c(n4)NC(=O)CO5)CC3)c2c1,-1
17,NC(=NCCCc1ccccc1)c1cccc(C(N)=NCCCc2ccccc2)n1,-6
18,COc1cc2nc(C)nc(Nc3ccc(Cc4ccccc4)cc3)c2cc1OC,-1
19,COc1ccc(-c2nonc2NC(=O)c2ccc(OC(C)C)cc2)cc1OC,-3
20,CCc1c(CCNCCCCCCNCCc2ccc(Br)cc2)ccc(O)c1O,-1

# System: not listed separately
# Experiment: inhibition of 3D7 malaria parasite growth – strain 3D7 (AID 2306);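 further: 0% = DMSO wells and 100% = chloroquine plus artemisinin control wells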
# Settings: P. falciparum 3D7 erythrocytic growth, LDH absorbance, 72 h; at 2 µM; stronger effect = higher value
row,Compound,growth inhibition
1,CN(C)CCOc1cc(O)c2c(c1)OC(C)(C)C=C2c1cccs1,99% (active)
2,COc1ccc(Nc2nccc(N3CCC(NC(=O)Nc4ccc5c(c4)OCO5)C3)n2)cc1 (stereo not given),98% (active)
3,O=C(NCCCCN1CCN(c2cccc(Cl)c2Cl)CC1)c1ccc2c(c1)CCN(C1CCC1)CC2,95% (active)
4,CNC(=O)c1cnc(Nc2ccc(N3CCN(C)CC3)cc2)nc1Nc1cccc(OC)c1,100% (active)
5,CC(C)n1ncc2c(C(=O)N3CCCC4CCCCC43)cc(C3CC3)nc21 (stereo not given),99% (active)
6,O=C(Nc1cc(C(F)(F)F)cc(C(F)(F)F)c1)c1cc(C(F)(F)F)cc(C(F)(F)F)c1,101% (active)
7,CC(C)c1sc(N2CCN(C)CC2)nc1C(=O)Nc1ccc(F)cc1C(F)(F)F,101% (active)
8,O=C(NCCc1ccccc1)[C@H](Cc1ccccc1)Nc1ccnc(NCC2CCCCC2)n1,86% (active)
9,C=CCc1cc(OC)ccc1OCCCOc1c(C)nc(N)nc1N,92% (active)
10,COc1cc(Nc2nccc(N3CCC(NC(=O)c4cccc(C#N)c4)C3)n2)cc(OC)c1OC (stereo not given),91% (active)
11,Cc1ccc(NC(=O)c2ccc3ncccc3c2)cc1OC1CCN(Cc2ccsc2)CC1,93% (active)
12,COc1cccc(N(CCCN2C(=O)c3cccc4cccc(c34)C2=O)C(=O)c2ccccc2C)c1,86% (active)
13,Cc1cccc2[nH]c(-c3ccc(-c4cccc(CN5CCC(CO)CC5)c4)s3)nc12,99% (active)
14,Nc1nc(N)c2c(Oc3cccnc3)cccc2n1,93% (active)
15,COc1cc2nc(Nc3ccc(C)cc3)nc(Nc3ccc(C)cc3)c2cc1OC,101% (active)
16,Cc1cc(N[C@@H](Cc2ccccc2)C(=O)NCCc2ccccc2)nc(NCC2CCCCC2)n1,101% (active)
17,CCN(CC)CCN(Cc1ccc(-c2ccc(C(F)(F)F)cc2)cc1)C(=O)Cn1c(CCc2c(F)ccc(F)c2F)nc(=O)c2ccccc21,98% (active)
18,Cc1noc(C)c1-c1ccc2c(Nc3ccccc3C(C)(C)C)c(C(=O)NCc3ccc4c(c3)OCO4)cnc2c1,96% (active)
19,CN1CCN(c2ccc(-c3cc(-c4cc(F)c(F)c(F)c4)cnc3N)cc2)CC1,88% (active)
20,Cc1cc(NC(=O)c2cccs2)ccc1OC1CCN(Cc2ccc(F)cc2)C1 (stereo not given),95% (active)

row,Compound,growth inhibition
1,CCNc1cc(C(=O)N[C@@H](Cc2ccccc2)[C@H](O)CNC2(CC)CCCCC2)cc(N2CCCCS2(=O)=O)c1,98% (active)
2,Cc1csc(-c2nc(NCc3cccnc3)ncc2-c2ccsc2)n1,87% (active)
3,COc1ccc(C=NNc2cc(C)nc3ccc(OC)cc23)c(OC)c1,100% (active)
4,O=C(c1ccc(F)c(F)c1)N1CCOC(CCN2CCC(c3ccccc3)CC2)(c2ccc(Cl)c(Cl)c2)C1 (stereo not given),89% (active)
5,COc1ccc2nccc([C@@H](O)CN3CCC(NC(=O)/C=C/c4ccc5[nH]c(=O)ccc5c4)CC3)c2c1,96% (active)
6,COc1ccccc1CCNc1nc(C)cc(N[C@@H](Cc2ccccc2)C(=O)NCCCOC(C)C)n1,99% (active)
7,COc1ccccc1-c1cccc(Nc2c(Nc3ccc(Cl)cc3)c(=O)c2=O)c1,81% (active)
8,Cc1cc(-c2ccc(NC(=O)c3coc4ccc(N5C[C@@H](C)N(C)[C@@H](C)C5)cc34)cc2C)cc(C)n1,94% (active)
9,CCCCCC(C)C(C)c1cc(OC(N)=O)c2c(c1)OC(C)(C)C=C2c1ccncc1 (stereo not given),96% (active)
10,Cc1cc(N[C@@H](Cc2ccccc2)C(=O)NCCOc2ccccc2)nc(NCCc2ccc(F)cc2)n1,99% (active)
11,COc1cccc(Nc2nc(NCCO)c3ccccc3n2)c1,99% (active)
12,COc1ccc(C(C(=O)NC2CCN(C[C@H](O)c3ccnc4ccc(OC)cc34)CC2)N2CCN(c3ccc([N+](=O)[O-])cc3)CC2)cc1 (stereo not given in full),99% (active)
13,CC(C)COc1ccc(Cl)cc1Cc1ccc(-c2nc3ccc(F)cc3[nH]2)o1,97% (active)
14,COc1ccccc1NC(=O)OC(COc1ccc(N)cc1)CN1CC=C(c2ccccc2)CC1 (stereo not given),90% (active)
15,COCCn1c(C)cc(C(=O)CN2C(=O)NC(C)(c3ccc(C(C)(C)C)cc3)C2=O)c1C (stereo not given),97% (active)
16,COc1ccc2ncc(Cl)c(CCN3CCC(NCc4ccc5c(n4)NC(=O)CO5)CC3)c2c1,92% (active)
17,NC(=NCCCc1ccccc1)c1cccc(C(N)=NCCCc2ccccc2)n1,98% (active)
18,COc1cc2nc(C)nc(Nc3ccc(Cc4ccccc4)cc3)c2cc1OC,101% (active)
19,COc1ccc(-c2nonc2NC(=O)c2ccc(OC(C)C)cc2)cc1OC,100% (active)
20,CCc1c(CCNCCCCCCNCCc2ccc(Br)cc2)ccc(O)c1O,95% (active)

# Source: PubChem BioAssay
